# Hits are enriched below; roughly 7.4% of the tested compounds scored in any of these assays.
# SMN2 splice enh = increases expression of the SMN2 splice variant; HEK293 SMN2-luciferase splicing reporter, luminescence, 30-36 h; Potency, µM (highest dose often 46.1 µM), for the others: at the highest dose activity change, positive = activation, usual class: activators; actives 2.8% (n = 210,000); also: % of control where 0% means no effect; nearly all actives have a fitted effect of over 55% in size
#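 qHTS luciferase splicing reporter: luminescence rises when SMN2 exon 7 is included in transfected HEK293 cells. Compound exposure lasted 30-36 h at 37C, with 4.5 mM final sodium butyrate as control, followed by a ONE-Glo read.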
# Rab9 prom act = Rab9 promoter activation; Huh7 Rab9 promoter-luciferase reporter, luminescence, 24 h; Potency, µM (series often up to 9.22 µM), for the others: top-dose activation, negative = inhibition, most hits filed as activators; actives 2.8% (n = 320,000); AID 485297; also: % of control where 0% means no effect; nearly all actives have a fitted effect of over 60% in size
#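 Cells were plated at 1500 per well in reduced-serum medium with 10% FBS and left 2 h. Compound in DMSO was then added for 24 h at 37 °C. Reporter signal was read by luminescence after 10 min with luciferase detection reagent.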
# NPC1 prom act = activators of NPC1 promoter; Huh7 NPC1 promoter luciferase reporter, 24 h; AID 485313; actives 2.4% (n = 320,000); Potency, µM (titrated, usually from 9.22 µM), inactives show top-dose activation, actives largely listed as activators; also: % of control where 0% means no effect; nearly all actives have a fitted effect of over 60% in size
#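 Luciferase expression driven by the NPC1 promoter was measured in stably transfected Huh7 cells after a 24 h compound incubation, using a luciferase reagent and a luminescence read.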
# ELG1 genotoxic = inducers of genotoxicity in HEK293T ELG1-luciferase cells. actives 1.3% (n = 330,000). Potency, µM (top dose mostly 46 µM), inactives show top-dose activity change, positive = activation, hits mostly activators. HEK293T ELG1-luciferase reporter, luminescence, 16 h. AID 504466; also: % of control where 0% means no effect; nearly all actives have a fitted effect of over 60% in size
#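 HEK293T cells expressing luciferase-tagged ELG1 were exposed to compound or DMSO vehicle for 16 hr at 37 °C and 5% CO2. Luciferase activity was then measured with ONE-Glo after 30 min at room temperature.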
# FLuc modulator = counter-screen for miR-21 project: firefly luciferase inhibitors or activators | P08659 | purified FLuc, Km substrates, luminescence inhibition | Potency, µM (highest dose often 57.5 µM), without a hit: top-dose activity change, negative = inhibition, hits mostly inhibitors | actives 6.9% (n = 360,000);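 also: plate controls were vehicle for no effect and reference inhibitor for full effect; nearly all actives have a fitted effect of over 55% in size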
# Target sequence (P08659 whole entry, looked up): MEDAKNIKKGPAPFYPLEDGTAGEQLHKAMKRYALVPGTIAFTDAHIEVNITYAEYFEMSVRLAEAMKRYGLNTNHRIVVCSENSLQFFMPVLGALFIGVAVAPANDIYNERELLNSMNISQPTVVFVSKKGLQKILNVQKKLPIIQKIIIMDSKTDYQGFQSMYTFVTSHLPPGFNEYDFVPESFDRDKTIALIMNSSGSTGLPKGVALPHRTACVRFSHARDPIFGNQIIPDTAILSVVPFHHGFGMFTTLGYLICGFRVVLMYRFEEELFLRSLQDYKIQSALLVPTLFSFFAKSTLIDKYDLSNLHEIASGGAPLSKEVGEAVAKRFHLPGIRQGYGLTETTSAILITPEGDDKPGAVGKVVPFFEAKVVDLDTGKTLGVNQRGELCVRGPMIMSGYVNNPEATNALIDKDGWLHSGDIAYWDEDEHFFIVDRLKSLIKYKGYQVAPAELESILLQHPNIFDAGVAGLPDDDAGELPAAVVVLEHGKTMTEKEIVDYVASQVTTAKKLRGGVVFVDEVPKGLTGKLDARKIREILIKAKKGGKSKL
#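 Purified P. pyralis luciferase (10nM final) with 10uM D-luciferin and 10uM ATP (Km levels) in 50mM Tris acetate pH 7.5, 10mM Mg acetate, 0.01% Tween-20, 0.05% BSA; qHTS 6-point titration, ~60 µM downward; luminescence read.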
# An asterisk follows results filed as active; ? = inconclusive; . = not tested or not shown; [ ] = another dose, or the depositor's remark. Calls follow the shape of the dose curve; as a rule, active = well fitted curve in the direction sought with a large enough effect; inconclusive = small, poorly fitted or top-dose-only effect, or another doubt; inactive = no such curve, though single readings can be large; an effect the other way counts as inactive or inconclusive. Potency is read from the fitted curve at half-maximal effect.
SMILES,SMN2 splice enh,Rab9 prom act,NPC1 prom act,ELG1 genotoxic,FLuc modulator
CCN(CC)c1ccc(/C=N/NC(=O)Nc2ccccc2)cc1,20µM*,3.2µM*,4µM*,-8%,5.4µM*
Cc1ccc(S(=O)(=O)CCc2ccccn2)cc1,18%,-1%,0%,1%,0%
COc1ccccc1-c1cnn2c(NC3CCCC3)cc(C)nc12,.,2.8µM*,?,?,1.9µM*
Clc1ccc2nc(Nc3ccccc3Cl)nc(-c3ccccc3)c2c1,0%,.,.,.,1%
CC1=Nc2ccccc2/C1=C\c1nc(-c2ccccc2)oc1O,-12%,2%,1%,1%,17µM*
O=C(CN1C(=O)NC2(CCOc3ccccc32)C1=O)c1ccc(Cl)s1 (stereo not given),.,-7%,0%,-1%,.
CCc1ccc(Nc2cnn(-c3nc4ccccc4s3)c(=O)c2Cl)cc1,?,?,21%,6%,12µM*
O=C(O)CSCC(=O)Nc1ccc(C2CCCCC2)cc1,-25%,.,.,.,12µM*
COC(=O)c1c(C)[nH]c(C(=O)/C=C/c2ccc(C)cc2)c1C,.,0%,1%,?,2.1µM*
O=C(CS(=O)(=O)c1nc(-c2ccc(Cl)cc2)cn1-c1ccccc1)Nc1cccc(Cl)c1,13µM*,.,.,.,?
OCC#CCSc1nnc(-c2cccc3ccccc23)o1,.,-1%,-3%,5%,?
O=C(OCC(=O)N1CCC(Cc2ccccc2)CC1)c1ccccc1,-6%,?,-14%,6%,12µM*
CC(CC(=O)Nc1ccc2c(c1)OCO2)c1ccccc1 (stereo not given),.,?,27%,16%,?
Cc1cccc(C)c1NC(=O)CN1CCN(CC(=O)c2cc(C)n(C3CC3)c2C)CC1,.,-1%,-2%,0%,1%
Cc1cccc(NC(=O)Nc2cc(C)cc(C)n2)c1,5µM*,1.3µM*,2.2µM*,?,1.5µM*
COc1cc(Cl)ccc1OCc1cc(C(=O)N2C[C@]3(C)C[C@H]2CC(C)(C)C3)no1,.,1.8µM*,?,?,19µM*
CC(=C/c1ccccc1)/C=C1/SC(N2CCOCC2)=NC1=O,?,?,?,11%,15µM*
Cc1nccn1-c1cc(C(C)(C)C)nc2c(-c3ccccc3)cnn12,5%,-1%,1%,-1%,-17%
Cc1ccc(N=C2CCCN2Cc2ccccc2)c(C#N)c1,-3%,13%,3%,-1%,24µM*
O=C(Nc1ccc2c(c1)OCO2)c1c[nH]c(=O)n(-c2ccc(F)cc2)c1=O,.,17%,4%,?,?
CCCc1[nH]n(-c2nc3ccccc3s2)c(=O)c1C=NCCCOC,.,5%,13%,7%,-16%
Cc1cccc(NC(=O)c2cc(-c3ccc4c(c3)OCCO4)on2)c1,.,.,.,.,0.19µM*
Cc1c(Cl)cccc1NC(=O)CCNC(=O)N1CC(=O)Nc2ccccc21,.,6%,7%,-2%,1%
CCc1ccc(/C=C2/Sc3ccccc3N(CC(=O)NCC3CCCO3)C2=O)cc1 (stereo not given),.,2%,3%,-7%,19µM*
O=C(Nc1cccnc1)c1ccc(-c2cc(Cl)ccc2Cl)o1,-4%,4%,0%,-8%,17µM*
SMILES,SMN2 splice enh,Rab9 prom act,NPC1 prom act,ELG1 genotoxic,FLuc modulator
CCOc1cc(C2c3c(n[nH]c3C)C(=O)N2c2ccc(C)cc2)ccc1O (stereo not given),4%,6%,-1%,6%,1%
COc1cccc(-c2cc(C(=O)Nc3ccc(F)cc3)[nH]n2)c1,.,.,.,.,1.7µM*
O=C(Nc1ccc(N2CCCC2)c(Cl)c1)c1cccc(-c2cc3ccccc3oc2=O)c1,-7%,2%,-2%,-1%,?
NNc1nc2ccc(Cl)cc2s1,?,?,?,-1%,?
CCOC(=O)Cc1ccc(NC(=O)n2ncc3c(C)cccc32)cc1,3%,.,.,.,5.4µM*
O=C(Nc1ccc(N2CCOCC2)c(Cl)c1)c1ccccc1F,24%,3.5µM*,3.2µM*,5.2µM*,9.5µM*
Cc1ccc(S(=O)(=O)N2CCCC2CNC(=O)C(=O)Nc2ccc(F)cc2F)cc1 (stereo not given),.,-3%,-2%,-2%,-8%
COc1cc(/C=N/N=C2/NC(=O)C(CC(=O)O)S2)ccc1OCc1ccc(Cl)cc1 (stereo not given),11µM*,0%,-1%,?,19µM*
COc1cc(OC)cc(C(=O)NCCCNC(=O)c2ccccn2)c1,.,1%,-1%,3%,3%
Cc1ccsc1/C=N/Nc1cccc(C(=O)O)c1,0.1µM*,0.0032µM*,3.2µM*,?,0.11µM*
C=CC[C@H]1CC(Cc2ccccc2)=C[C@H](CC=C)N1,?,-1%,-3%,-5%,-1%
CN(C)CCNS(=O)(=O)c1ccc(N2CCN(c3ccc(F)cc3)CC2)c([N+](=O)[O-])c1,-1%[1.84 µM],1%,-3%,0%,-9%
O=C(O)CCSc1ccccn1,.,11%,-5%,0%,5%
O=C1C(=O)c2ccccc2C(O)=C1C(CCc1ccccc1)C1=C(O)c2ccccc2C(=O)C1=O,-12%[9.22 µM],.,.,.,.
CC(=O)c1ccc(N=Nc2c(C)[nH]n(-c3ccccc3)c2=O)cc1,.,13%,16%,-2%,-15%
COc1ccc(NC(=O)CSc2nnc(-c3cccc(O)c3)o2)cc1,.,-4%,1%,4%,2%
CCCN(CCC)CCNC(=O)C1CCCN(S(=O)(=O)c2cccc3nsnc23)C1 (stereo not given),-20%,.,.,.,1%
Cc1cc(-c2n[nH]c(=S)o2)c(C)n1-c1ccccc1,7.1µM*,2.5µM*,?,?,3µM*
Cc1ccc(NC(=O)CS(=O)(=O)c2nc(-c3ccc(C)cc3)cn2-c2ccc(C)cc2)cc1,18µM*,.,.,.,?
CC(C)CSC1=NSC2=NC(=O)/C(=C\c3ccccc3)C(=N)N12,?,2.8µM*,3.2µM*,?,17µM*
Brc1ccc(C=Nc2ccc3c(c2)OCCOCCOCCO3)s1,-1%,2%,0%,0%,11µM*
CCC1CN(C(=O)C2CCN(S(=O)(=O)c3c(C)noc3/C=C/c3ccc(C)cc3)CC2)c2cc(C)ccc2O1 (stereo not given),.,.,.,.,0%
Cc1cc(/C=C2\SC(=S)NC2=O)c(C)n1C1CC1,14%,?,?,16%,6.7µM*
COc1ccc(-c2cc3cc(OC)c(OC)cc3cn2)cc1,.,.,.,13%,.
O=c1cc(N=Nc2ccc(O)cc2)[nH]c(=O)[nH]1,-25%[9.22 µM],.,.,.,.
Cc1cccc(-c2cc(NC(=O)c3ccccc3C)n(-c3ccccc3)n2)c1,.,.,.,.,11µM*
Cc1ccc(NC(=O)c2ccco2)c(OCc2cc(=O)n3cc(C)sc3n2)c1,.,.,.,.,2%
O=c1c(N2CCc3ccccc3C2)csc2ccc(Br)cc12,.,.,.,.,9.5µM*
Cc1ccc(OCC(=O)Nc2ccc(F)cc2)c([N+](=O)[O-])n1,13µM*,3.5µM*,?,?,12µM*
